NadD inh: inhibitors of S. aureus NadD, primary screen, biochemical, colorimetric, uHTS; Nicotinate-nucleotide adenylyltransferase NadD (Staphylococcus aureus N315); purified NadD enzyme, colorimetric absorbance read-out; inhibition, % at 20 µM; hit rate 0.78% among 360,000; AID 602399, 2012; in the data active = inhibition above about 26%
Myeloid diff 2: induction of myeloid progenitor differentiation, primary screen, cell-based, flow cytometry, MLPCN library. ER-HoxA9 myeloid progenitors, lysozyme-GFP differentiation. calls only at 10 µM. hit rate 1% among 360,000;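 active = normalized GFP-positive differentiation at or above the plate's own cutoff, the solvent-only control mean plus 3 SD; inconclusive = no clear call, values can overlap the other calls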;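 also: cells exposed to compound for four days before flow analysis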
CendR NRP1 mod: modulators of CendR peptide binding to NRP-1, primary screen, biochemical, fluorescence polarization, uHTS; hit rate 0.85% among 360,000; AID 602438, 2012; inhibition, % at 25 µM; FAM-RPARPAR peptide binding to NRP-1;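 active = inhibition or corrected inhibition above about 18%, plus a signal ratio from 0.5 to 1.5, limit read from the data, passing the limit was not always enough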
CRFBP-R2 block: antagonists of CRF-BP/CRF-R2 complex, primary screen, cell-based, HEK293, calcium dye fluorescence, uHTS | CRF-induced calcium fluorescence | hit rate 0.59% among 350,000 | AID 588475, 2011 | inhibition, % at 11.8 µM;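 active = inhibition of the ligand-induced calcium signal above about 50% at the single tested concentration, limit read from the data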
FAS TE block: FAS thioesterase domain inhibitors, primary screen, biochemical, fluorescence intensity, uHTS. Fatty acid synthase (Homo sapiens), P49327. recombinant FAS-TE, OMFH fluorogenic substrate, fluorescence endpoint. inhibition, % at 15 µM. hit rate 0.67% among 360,000. AID 602261, 2012;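 active = compounds whose normalised, plate-corrected inhibition of enzyme fluorescence in the single-dose primary screen is 50% or more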
Large screens that a line does not name were inactive. Compounds with a hit are over-represented: about 3.6% of the library has one in this group of screens.

CC(=O)c1c(C)[nH]c(C(=O)OCC(=O)NCc2ccc3c(c2)OCO3)c1C	Myeloid diff 2 active
CC(C)N1C(=O)N(c2cccc(Cl)c2)C(C)(O)CC1(C)C (stereo not drawn)	none
Cc1cc2c(cc1C)NC(c1nc3ccccc3[nH]1)C1=C(CC(C)(C)CC1=O)N2 (stereo not drawn)	CendR NRP1 mod 29
Cc1[nH]c2ccccc2c1CCNC(=O)c1ccc2c(c1[N+](=O)[O-])C(=O)c1ccccc1C2=O	NadD inh 40, Myeloid diff 2 active
Cc1cc(C)n(CCNC(=O)c2ccco2)n1	none (no result: Myeloid diff 2)
Nc1sccc1C(=O)NC1CC1	none (no result: NadD inh, CRFBP-R2 block, FAS TE block)
O=C(COc1cccc(Cl)c1)Nc1cc(S(=O)(=O)N2CCOCC2)ccc1N1CCOCC1	Myeloid diff 2 active
Cc1ccc(-c2nnn(CC(=O)N(c3cccc(F)c3)C(C(=O)NC(C)(C)C)c3ccco3)n2)o1 (stereo not drawn)	CendR NRP1 mod 44
CS(=O)(=O)N(CC(=O)Nc1ccccc1-c1ccccc1)c1cccc(F)c1	CendR NRP1 mod 27
CN1CCCc2cc3c(C(F)(F)F)cc(=O)oc3nc21	CendR NRP1 mod 38
COc1ccc(-n2c(C)cc(C(=O)Cn3nc(C(=O)O)c4ccccc4c3=O)c2C)cc1	CendR NRP1 mod 29.8
CCOC(=O)c1csc(COc2ccc(OC)cc2)n1	CendR NRP1 mod 30
O=C(c1nc[nH]c1C(=O)N1CCc2ccccc2C1)N1CCc2ccccc2C1	none
O=C(Oc1ccc(Br)cc1C(=S)N1CCCC1)c1ccccc1Cl	none
O=C1OC(/C=C/c2ccc(Cl)cc2)=NC/1=C/c1ccco1	none
Cc1ccc(Nc2ncccc2C(=O)NCc2cccs2)c(C)c1	none
Cc1ccc(C)c(S(=O)(=O)N2CCN(C(=O)Cc3c(F)cccc3Cl)CC2)c1	none (no result: Myeloid diff 2)
CC1(C)CN(O)CCN1O	CendR NRP1 mod 25.3
Cc1ccc(-c2cc(C(=O)N3CCOCC3)c3ccccc3n2)cc1	none
O=C(c1ccc(Br)cc1)c1coc2ccc(O)cc12	none
CCN1C(=O)[C@H]2[C@@H](c3ccc(C)cc3)N3C(=O)N(c4cccc(Cl)c4)C(=O)[C@@]3(Cc3ccccc3)[C@H]2C1=O	none
C=CCn1cc(-c2ccc(Cl)cc2)cc(C#N)c1=O	none
Nc1nc(-c2ccc(Br)cc2)cs1	none
Cc1ccc(S(=O)(=O)CCC(=O)Nc2nnc(-c3ccco3)o2)cc1	none
Cc1ccc2nc(/C(C#N)=C\c3cc(C)n(-c4cccc([N+](=O)[O-])c4)c3C)[nH]c2c1	NadD inh 29.4
COc1ccc(-c2cc(C(=O)OCC(=O)N3CCOCC3)c3ccccc3n2)cc1	none
CC1(C(=O)Nc2ccccc2)Cc2c(-c3cccc(C(F)(F)F)c3)ccnc2O1 (stereo not drawn)	none (no result: CRFBP-R2 block)
O=C(Nc1ccc2nc(-c3ccco3)c(-c3ccco3)nc2c1)N1CCCCCC1	none (no result: NadD inh, Myeloid diff 2, CendR NRP1 mod, FAS TE block)
COc1ccc(C=O)cc1COc1c(F)c(F)cc(F)c1F	Myeloid diff 2 active
c1ccc(-c2ccc3sccc3n2)cc1	CendR NRP1 mod 27
CCCCn1c(N)c(N(CCC(C)C)C(=O)Cc2ccc(S(=O)(=O)N3CCOCC3)s2)c(=O)[nH]c1=O	CRFBP-R2 block 100
O=C1C(=C(O)c2ccccc2)C(=O)c2ccccc21	Myeloid diff 2 active
O=C(Nc1ccc(C(F)(F)F)cc1)c1cc(S(=O)(=O)NCC2COc3ccccc3O2)ccc1F (stereo not drawn)	CendR NRP1 mod 82
Cc1cccc(C2=NN(c3ccc(Br)cc3)[C@@H](C(=O)N3CCOC3=O)[C@@H]2c2ccc(Cl)cc2)c1	FAS TE block 74.3
CCOC(=O)c1c(C)[nH]c(C)c1C(=O)COC(=O)/C=C/c1cccc(Cl)c1	none
COc1ccc(-n2c(C)cc(C(=O)Cn3nnc4ccccc4c3=O)c2C)cc1	none
COc1ccc(C(C)=O)cc1COC(=O)c1cccnc1SC	none
CC(CCc1ccco1)NC(=O)CCc1nnc2ccc(NCc3ccccc3)nn12 (stereo not drawn)	CRFBP-R2 block 53
Cc1nn(C)cc1S(=O)(=O)N1CCN(Cc2cccc(Cl)c2)CC1	none
CC(C)CCN(C(=O)C1=COCCO1)c1c(N)n(Cc2ccccc2)c(=O)[nH]c1=O	none
Clc1ccc(-n2nnc(-c3cccnc3)n2)cc1Cl	Myeloid diff 2 active
Cc1ccc(S(=O)(=O)N2[C@@H](c3ccc(Br)cc3)C(C(=O)O)=CC[C@H]2c2ccc(C(C)C)cc2)cc1	none
CCC/C(C#Cc1ccc(N(C)C)cc1)=C1/c2ccccc2C(=O)N1c1ccccc1	Myeloid diff 2 active
Nc1ccc2cc3ccccc3cc2c1	Myeloid diff 2 active
CCNCCC(CCC(C)C)c1ccc2c(c1)OCO2 (stereo not drawn)	none
CC(=O)c1ccc(OC2(C)CCN(Cc3ccc4c(c3)OCCO4)C2)cc1 (stereo not drawn)	none (no result: CRFBP-R2 block)
Cc1cccc(C)c1NC(=O)CN1C(=O)C2CC=CCC2C1=O (stereo not drawn)	none
C#CCOCCOCCOCCNc1nc(N2CCN(C(=O)Cn3cc(CC(C)O)nn3)CC2)nc(N2CCN(C(=O)[C@H]([C@@H](C)CC)n3cc(CCCN=C(N)N)nn3)CC2)n1 (stereo partly drawn)	none
CC(C)[C@H](NS(=O)(=O)c1ccccc1)C(=O)OCc1cc([N+](=O)[O-])cc2c1OCOC2	none
O=C(COC(=O)C1CCN(S(=O)(=O)c2cccs2)CC1)Nc1ccccc1	none
COc1ccc([N+](=O)[O-])cc1NC(=O)C(C)c1ccccc1 (stereo not drawn)	none
NNc1nc2c(-c3cccc(C(F)(F)F)c3)nnn2c2ccccc12	Myeloid diff 2 active
CCOC(=O)c1c(NC(=O)c2ccccc2Br)sc2c1CCc1ccccc1-2	none
CCC(=O)c1cc(Br)ccc1OCC(=O)N1CCN(S(=O)(=O)c2ccccc2)CC1	none
COc1cccc(NC(=O)C(=O)c2cn(CC(=O)N3CCCC3)c3ccccc23)c1	none
O=C(CCN1CCOCC1)Nc1cc(C(=O)Nc2ccc(Cl)cc2)ccc1N1CC2CC(C1)c1cccc(=O)n1C2 (stereo not drawn)	none
CC(=O)Nc1ccc(C(=O)N2CCCCC2c2cc(C(=O)Nc3ccccc3Cl)no2)cc1 (stereo not drawn)	CendR NRP1 mod 24 (no result: CRFBP-R2 block)
COc1ccc2cc(C#N)c(N3CCOCC3)nc2c1	Myeloid diff 2 active
C=CCn1c(SCc2ccccc2Cl)nnc1-c1sc2nc(C)cc(C)c2c1N	none
CCOc1cc(C2C(C#N)=C(N)OC(C)=C2C(C)=O)c(Br)c(Br)c1OC(C)C (stereo not drawn)	FAS TE block 72

Screening data deposited in PubChem by several laboratories.
